Rows were chosen to be rich in hits. Some 7.9% of all compounds tested hit in one or more screens of this group.
HCMV antiviral = inhibitors of human cytomegalovirus; AID 1259415; activity change, negative = inhibition, % at 57.5 µM; 410,000 tested, 4.5% active; HFF cells, HCMV-luciferase reporter, 72 h; hits give low values; in the data active means activity change below about -60%; inconclusive means no clear call, values can overlap the other calls; inactive means above about -39%
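Screen run at 2 compound doses on HFFs infected with reporter HCMV, MOI 1 PFU/cell. Luciferase activity from cell lysates at 72 h post infection gave inhibition relative to buffer-only and Salinomycin wells.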
LASV entry inh = blocks Lassa virus binding to or entry into cells; Lassa virus pseudotype entry inhibition, cell reporter; Potency, µM (top dose mostly 37.9 µM), inactives show at the highest dose activity change, negative = inhibition, most hits filed as inhibitors; 300,000 tested, 1.2% active; AID 540256; calls by dose curve; tested in HEK293 cells; further: potency means the concentration at half of the fitted maximal effect; nearly all actives have a fitted effect of over 50% in size
Marburg entry inh = blocks Marburg virus binding to or entry into cells; Marburg virus pseudotyped entry inhibition, cell reporter; Potency, µM (series often up to 37.8 µM), for inactives: at the highest dose activity change, negative = inhibition, actives largely listed as inhibitors; 300,000 tested, 1.8% active; AID 540276; calls by dose curve; tested in HEK293 cells; further: potency means the concentration at half of the fitted maximal effect
HCV inh = inhibitors of hepatitis C virus infection. Huh7.5.1 HCVcc-Cre infection, luciferase reporter, 44 h. Potency, µM (doses to about 41.8 µM), for the others: at the highest dose activity change, negative = inhibition, most hits filed as inhibitors. 340,000 tested, 3.4% active. AID 651820; active means well fitted inhibition curve with a large enough effect; inconclusive means small, poorly fitted or top-dose-only effect, or another doubt; inactive means no such curve, though single readings can be large or run the other way; further: potency means the concentration at half of the fitted maximal effect
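Luciferase read-out (15 sec integration) after a 15 min room-temperature substrate step quantifies HCVcc-Cre infection. Cells, 1,000 per well, had compound added 4 h post-plating, then virus at ~0.5 moi, and were cultured 44 h.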
FMDV inh = blocks foot and mouth disease virus. FMDV antiviral cell-based qHTS. Potency, µM (highest dose often 57.9 µM), inactives show at the top dose activity change, negative = inhibition, actives largely listed as inhibitors. 410,000 tested, 1.2% active; calls by dose curve; tested in HEK293T cells; further: read-out not given here; potency means the concentration at half of the fitted maximal effect; nearly all actives have a fitted effect of over 45% in size
An asterisk follows results filed as active; ? = inconclusive; . = no result given; + = active, no number; [ ] = another dose, or the depositor's remark. On the % scale 0 is the no-effect control and ±100 the full control effect.

SMILES | HCMV antiviral | LASV entry inh | Marburg entry inh | HCV inh | FMDV inh
O=C(O)CSc1ncnc2scc(-c3ccccc3)c12 | -14 | 22% | -1%[46.1 µM] | 11% | -15%
Cc1cnn(-c2cc(N/N=C/c3ccccc3Cl)ncn2)c1 | -18 | 3% | 9% | 20% | -12%
Nc1ccc(C(=O)OCC(=O)N2CCc3ccccc3C2)cc1[N+](=O)[O-] | -20 | ? | 24% | 10% | -6%
Cc1cc(C)c(Nc2cc(S(=O)(=O)O)c(N)c3c2C(=O)c2ccccc2C3=O)c(C)c1 | 3 | -23% | -21% | 13% | 8.9µM*
O=C(Cc1c[nH]c2ccccc12)N[C@@H](Cc1c[nH]c2ccccc12)C(=O)O | 21 | 21%[46.1 µM] | -3%[46.1 µM] | 10% | 1%
O=S(=O)(Nc1ccc(Cc2ccncc2)cc1)c1ccc(Cl)c(Cl)c1 | ? | -25% | ? | 7.9µM* | -6%
Cc1csc2nc(-c3cccc(NC(=O)c4cccc(F)c4)c3)cn12 | -26 | -12%[46.1 µM] | . | . | -21%
Cc1ccccc1OCC(=O)Nc1ccc(C(=O)OCc2cc(=O)n3c(C)csc3n2)cc1 | -87* | 11%[46.1 µM] | . | . | 4%
CCOc1cccc(N(C(=O)C2COc3ccccc3O2)C(C(=O)NC2CCCCC2)c2ccc(O)cc2)c1 (configuration not stated) | 118 | ? | -1% | 15% | -24%
O=C(N/N=C/c1cccs1)c1ccc(NC(=O)c2ccccc2Cl)cc1 | -65* | 5% | ? | -21% | -13%
NC(=S)N/N=C/c1ccc(C(F)(F)F)cc1 | -88* | ? | -21% | -7% | -4%
CC(=O)Nc1ccc(NC(=O)c2ccc(CN3CCc4ccccc4C3)cc2)cc1 | -17 | 11% | ? | -5% | -17%
COC(=O)c1ccc(NC(=O)CN(Cc2ccccc2)S(=O)(=O)c2ccc(Cl)cc2)cc1 | -24 | ? | -9%[46.1 µM] | . | ?
CCOc1ccc(C(=O)NCC(c2ccc3c(c2)OCO3)N2CCN(C)CC2)cc1 (configuration not stated) | 0 | -9%[46.1 µM] | . | . | -11%
Cc1cc(NC(=O)c2cc(-c3cccc(OCC(C)C)c3)nc3ccccc23)no1 | -5 | . | . | 13µM* | 0%
COC(=O)C[C@H]1c2ccccc2[C@@H]2C(=C[C@@H](C)[C@H]3C(=O)NC(=O)[C@H]32)N1C(=O)OC | . | . | 3%[14.2 µM] | . | .
Nc1ccc(O)c2c1C(=O)c1ccccc1C2=O | -34 | 8% | 34% | 5µM* | -24%
COc1ccc(CN2CCN(Cc3ccc(C)cc3)CC2)c(OC)c1 | -10 | 5% | 10µM* | ? | -12%
CC(C)(C)n1ncc2c(=O)n(Cc3cccc(Cn4cnc5c(cnn5C(C)(C)C)c4=O)c3F)cnc21 | -88* | . | . | . | 11µM*
CCOC(=O)c1sc(N(Cc2ccccc2)C(=O)COC(=O)c2ccccc2O)nc1C | 12 | -24% | ? | 0% | 21%
O=C(NCc1ccccc1)Nc1cccn(Cc2ccccc2F)c1=O | -28 | -9% | ? | -19% | -12%
CC(C)(C)c1csc(Sc2ncccc2[N+](=O)[O-])n1 | -28 | . | . | -10% | 14%
NC(c1ccc(F)c(F)c1)c1nc(-c2ccc3ccccc3c2)cs1 (configuration not stated) | -82* | . | . | . | 27%
Cc1ccc(NC(=O)Cn2nnc(C(=O)NCc3ccccc3)c2N)cc1C | 46 | 2% | -3% | 20% | -4%
O=C(COc1ccccc1)Nc1ccncc1 | -35 | -2%[46.1 µM] | -13%[46.1 µM] | -7% | -11%
SMILES | HCMV antiviral | LASV entry inh | Marburg entry inh | HCV inh | FMDV inh
O=C1OC2(CCCCC2)CC2=C1[C@H]1O[C@](c3ccsc3)(Cc3c1ccc1ccccc31)O2 | . | ? | 2%[14.2 µM] | . | .
COC(=O)C1=C(C)N=C2S[C@@H](C)C(=O)N2[C@H]1c1cccs1 | . | . | 6% | . | .
COc1ccc(S(=O)(=O)Nc2ccc(Cc3ccncc3)cc2)cc1OC | -65* | ? | 1.4µM* | ? | -17%
O=C(/C=C/c1ccncc1)c1ccc2c(c1)OCCO2 | 26 | ? | 14µM* | -4% | 28µM*
COC(=O)c1[nH]c2c(c1C)C(=O)CC(c1ccccc1)C2 (configuration not stated) | -69* | ? | ? | ? | .
O=C(CCl)N1N=C(c2ccco2)CC1c1ccco1 (configuration not stated) | -72* | ? | ? | 11µM* | -24%
COc1ccc([C@@H]2Sc3ccccc3N(CCN(C)C)C(=O)[C@@H]2OC(C)=O)cc1 | -7 | 2.3µM* | ? | -7%[8.37 µM] | -16%
CN(Cc1cnc2nc(N)nc(N)c2n1)c1ccc(C(=O)NC(CCC(=O)O)C(=O)O)cc1 (configuration not stated) | -97* | ? | ? | ? | -24%
Cc1ccc2nc(NC(=O)c3ccc(OCC4CCCO4)cc3)sc2c1 (configuration not stated) | -84* | ? | ? | 8.9µM* | ?
Cc1ccc(CNC(=O)c2cc3c(s2)-c2ccc(Cl)cc2SC3)cc1 | -5 | ? | 9%[46.1 µM] | . | 22%
COc1cc(CN2CCCC(n3cc(C(=O)N4CCCCC4)nn3)C2)cc(OC)c1 (configuration not stated) | . | . | . | . | -11%
Cc1cc(C)c(-n2c(SCc3nc4ccccc4s3)n[nH]c2=O)c(C)c1 | 51 | ? | ? | -10% | 35µM*
CC(=O)N1CCN(C(=O)CCc2nc3ccccc3c(=O)[nH]2)CC1 | 3 | 15% | 21% | 6% | -25%
CN(C)CCn1c(=O)n(Cc2ccco2)c(=O)c2c3c(sc21)CCCCC3 | -25 | -2% | ? | ? | -16%
COc1ccc(C2=Nn3c(nnc3-c3ccccc3F)SC2)cc1OC1CCCC1 | -75* | . | . | . | -39%
CC(=O)c1cccc(NC(=O)CN2CCc3cc4c(cc3C2)OCCCO4)c1 | 21 | . | . | ? | -7%
Cc1ccc2[nH]c(=O)c(C(c3nnnn3Cc3ccccc3)N3CCc4ccccc43)cc2c1 (configuration not stated) | 8 | ? | 10µM* | 32µM* | -10%
NC(=O)c1nsc(C(=O)N(CCc2ccccc2)C(C(=O)NC2CCCC2)c2ccco2)c1N (configuration not stated) | -60* | -20% | -23% | -6% | .
CC(=O)c1ccc(NC(=O)C2CCN(S(=O)(=O)c3cccc4nonc34)CC2)cc1 | 0 | 11% | 4%[46.1 µM] | -1% | 10%
O=C(O)CC/C=C\CC[C@H]1[C@@H](N2CCCCC2)[C@@H](O)C[C@@H]1OCc1ccc(-c2ccccc2)cc1 | . | . | . | . | -8%
COc1ccc(/C(N)=N/OC(=O)c2ccc(OC)c([N+](=O)[O-])c2)cc1OC | -21 | ? | ? | 35µM* | 0%
Cn1c2ccccc2c2ccc3c(c21)C(=O)C=CC3=O | 26 | 10% | 3% | ? | 20µM*
COc1ccc(CNC(=S)Nc2ccccc2)cc1Cl | 6 | . | . | ? | 28%
CC1CCCCN1S(=O)(=O)c1ccc(C(=O)Nc2nnc(-c3ccco3)o2)cc1 (configuration not stated) | -70* | ? | ? | ? | 0%
COc1ccc(N2CCN(S(=O)(=O)CCNC(=O)c3ccc(C(F)(F)F)cc3)CC2)cc1 | -1 | 16%[46.1 µM] | . | . | 17%
CCn1c(=O)c(C(=O)Nc2ccc(C(C)=O)cc2)nc2ccccc21 | 6 | 23%[46.1 µM] | 19%[46.1 µM] | . | 35%
Cc1ncc2c(c1CNC(=O)c1ccc3c(c1)OCO3)CCN(C(=O)c1cc3ccccc3n1C)C2 | . | . | . | . | -1%
CCOc1ccc(C(CC(=O)O)NC(=O)C2c3ccccc3Oc3ccccc32)cc1 (configuration not stated) | 4 | . | 0% | 5% | 18%
CN(C)CC1CCC/C(=C\c2ccc(OC(=O)/C=C/c3ccccc3)cc2)C1=O (configuration not stated) | 1 | 17% | -2% | ? | 40µM*

Screening results (PubChem)
